We go through 27 compounds from ChEMBL document CHEMBL5606460, “ASAP - DENV-2 NS2B-NS3 protease fluorescence single point” (2024).

About 110 (5.5%) of roughly 2,000 compounds showed an effect of 50% or more. The full list was thinned out, with strong results kept by preference.

The assay concerns the target Genome polyprotein (dengue virus type 2) (UniProt P29990).
Setting [1] is: Thailand/16681/1984, Concentration 25.0 uM, Number of replicates 1.0.

Consider `NCc1cccc(NC(=O)[C@@H](CCC(N)=O)NC(=O)OCc2ccccc2)c1`, for which the inhibition (commonly the drop in the measured response relative to a control, in per cent) runs as follows: (Thailand/16681/1984, Concentration 49.5 uM, Number of replicates 2.0, Standard deviation 0.6750820884014238 %) -3.1%; (Thailand/16681/1984, Concentration 99.01 uM, Number of replicates 2.0, Standard deviation 2.465072002477128 %) -1.7%; (Thailand/16681/1984, Concentration 198.0 uM, Number of replicates 2.0, Standard deviation 2.5897319885400165 %) -0.981%.
`NCc1cccc(NC(=O)[C@@H](NC(=O)OCc2ccccc2)c2ccc(F)c(F)c2)c1`: the inhibition (Thailand/16681/1984, Concentration 49.5 uM, Number of replicates 2.0, Standard deviation 1.4013065114851189 %) is -6.54%; the inhibition (Thailand/16681/1984, Concentration 99.01 uM, Number of replicates 2.0, Standard deviation 2.1722806038563465 %) was -6.15%; the inhibition (Thailand/16681/1984, Concentration 198.0 uM, Number of replicates 2.0, Standard deviation 2.359590386651735 %) is -2.47%.
Turning to `NCc1cccc(NC(=O)[C@@H](NC(=O)OCc2ccccc2)c2ccc(OCc3ccccc3)cc2)c1`, the inhibition is, setting by setting: (Thailand/16681/1984, Concentration 49.5 uM, Number of replicates 2.0, Standard deviation 0.05193031216203084 %) 99.8%; (Thailand/16681/1984, Concentration 99.01 uM, Number of replicates 2.0, Standard deviation 0.07343936624368645 %) 99.8%; (Thailand/16681/1984, Concentration 198.0 uM, Number of replicates 2.0, Standard deviation 0.025182910572653226 %) 99.6%.
As to `NCc1cccc(NC(=O)[C@@H](NC(=O)OCc2ccccc2)c2ccc(Br)cc2)c1`, the inhibition is, setting by setting: (Thailand/16681/1984, Concentration 49.5 uM, Number of replicates 2.0, Standard deviation 0.0939294781157427 %) -4.11%; (Thailand/16681/1984, Concentration 99.01 uM, Number of replicates 2.0, Standard deviation 0.02096957442071617 %) 99.8%; (Thailand/16681/1984, Concentration 198.0 uM, Number of replicates 2.0, Standard deviation 0.044447729264800756 %) 99.8%.
`NCc1cccc(NC(=O)[C@@H](NC(=O)OCc2ccccc2)c2ccccc2)c1`: the inhibition reads like this: (Thailand/16681/1984, Concentration 49.5 uM, Number of replicates 2.0, Standard deviation 1.0300513707602847 %) 0.869%; (Thailand/16681/1984, Concentration 99.01 uM, Number of replicates 2.0, Standard deviation 0.7240873671299501 %) 0.819%; (Thailand/16681/1984, Concentration 198.0 uM, Number of replicates 2.0, Standard deviation 0.6193503939215136 %) 0.644%.
As for `NC(=O)c1cccc(NC(=O)[C@@H](NC(=O)OCc2ccccc2)c2ccc(OCc3ccccc3)cc2)c1`, the inhibition came out at 3.65% (Thailand/16681/1984, Concentration 49.5 uM, Number of replicates 2.0, Standard deviation 9.041969593425012 %); 9.06% (Thailand/16681/1984, Concentration 99.01 uM, Number of replicates 2.0, Standard deviation 1.1271011381219709 %); 16% (Thailand/16681/1984, Concentration 198.0 uM, Number of replicates 2.0, Standard deviation 1.277025907644923 %).
As to `CCCCCC(=O)N[C@H](C(=O)NCc1ccc(NC(=N)N)cc1)c1ccc(OCc2ccccc2)cc1`, the inhibition is, setting by setting: (Thailand/16681/1984, Concentration 49.5 uM, Number of replicates 2.0, Standard deviation 0.35669280924008506 %) 0.374%; (Thailand/16681/1984, Concentration 99.01 uM, Number of replicates 2.0, Standard deviation 0.1951319007042223 %) 2.1%; (Thailand/16681/1984, Concentration 198.0 uM, Number of replicates 2.0, Standard deviation 2.320076788942105 %) 11.9%.
For the compound `O=Cc1ccc(N2CCC(C(=O)N3CCC(=C4c5ccc(Cl)cc5CCc5cccnc54)CC3)CC2)cc1`, under setting [1], the inhibition is -7.77%.
`Cc1cc(CO)c2cccc(Cc3cccc(C(=O)N4CC[C@@H](O)C4)c3)c2n1`: the inhibition was -6.42% (Thailand/16681/1984, Concentration 49.95 uM, Number of replicates 2.0, Standard deviation 0.8940031033980441 %) and -4.22% (Thailand/16681/1984, Concentration 99.9 uM, Number of replicates 2.0, Standard deviation 1.7851314545528572 %).
For `Cc1cc(NC(=O)c2[nH]c([C@H]3CCCNC3)nc2C)n[nH]1`, the inhibition runs as follows: (Thailand/16681/1984, Concentration 49.5 uM, Number of replicates 2.0, Standard deviation 0.1819338679741269 %) -0.694%; (Thailand/16681/1984, Concentration 99.01 uM, Number of replicates 2.0, Standard deviation 0.4335851561467917 %) -1.03%; (Thailand/16681/1984, Concentration 198.0 uM, Number of replicates 2.0, Standard deviation 0.7148425402027826 %) -1.18%.
Consider `O=Cc1ccc(N2CCC(C(=O)Nc3nnc(Cl)cc3Br)CC2)cc1`, for which the inhibition under setting [1] is 33%.
Turning to `Cc1cc(CO)c2cccc(Cc3cccc(NC(=O)c4cccc(Cn5cncn5)c4)c3)c2n1`, the inhibition (Thailand/16681/1984, Concentration 49.95 uM, Number of replicates 2.0, Standard deviation 0.03445572300723204 %) was -2.36% and the inhibition (Thailand/16681/1984, Concentration 99.9 uM, Number of replicates 2.0, Standard deviation 1.2505418184916173 %) was determined as 1.37%.
`O=Cc1ccc(N2CCC(C(=O)NCC(=O)c3ccccc3F)CC2)cc1`: the inhibition under setting [1] came to 12.6%.
Consider `O=Cc1ccc(N2CCC(C(=O)N[C@@H]3CCCN(Cc4ccccc4)C3)CC2)cc1`, for which the inhibition under setting [1] came to 13.3%.
On to `CSCC[C@H](NC(=O)OC(C)(C)C)C(=O)N1CCC[C@H]1C(=O)N1CCNCC1`, for which the inhibition reads like this: (Thailand/16681/1984, Concentration 49.5 uM, Number of replicates 2.0, Standard deviation 0.18656479510110988 %) -1.01%; (Thailand/16681/1984, Concentration 99.01 uM, Number of replicates 2.0, Standard deviation 0.6673278690655411 %) -1.03%; (Thailand/16681/1984, Concentration 198.0 uM, Number of replicates 2.0, Standard deviation 0.6237960118923063 %) -0.61%.
For the compound `CNC(=O)C[C@@H](C)NS(=O)(=O)c1ccc(Oc2ccccc2Cl)cc1`, the inhibition was found to be 0.058% (Thailand/16681/1984, Concentration 49.5 uM, Number of replicates 2.0, Standard deviation 1.3030195128486834 %); 1.01% (Thailand/16681/1984, Concentration 99.01 uM, Number of replicates 2.0, Standard deviation 1.4693139392091605 %); 1.94% (Thailand/16681/1984, Concentration 198.0 uM, Number of replicates 2.0, Standard deviation 0.5754244321045655 %).
With `CCN(Cc1cnn(CC)c1)C(=O)C1CCN(c2ccc(C=O)cc2)CC1`, the inhibition under setting [1] came to 12.7%.
On to `NCc1ccc(NC(=O)[C@@H](NC(=O)OCc2ccccc2)c2ccc(OCc3ccccc3)cc2)cc1`, for which the inhibition (Thailand/16681/1984, Concentration 49.5 uM, Number of replicates 2.0, Standard deviation 0.2921733335266154 %) was 1.85%; the inhibition (Thailand/16681/1984, Concentration 99.01 uM, Number of replicates 2.0, Standard deviation 0.5182536650923871 %) stood at 1.48%; the inhibition (Thailand/16681/1984, Concentration 198.0 uM, Number of replicates 2.0, Standard deviation 0.5806748336109616 %) was found to be 1.92%.
As for `NCc1cccc(CNC(=O)[C@@H](NC(=O)OCc2ccccc2)c2ccc(OCc3ccccc3)cc2)c1`, the inhibition (Thailand/16681/1984, Concentration 49.5 uM, Number of replicates 2.0, Standard deviation 0.05305782465339428 %) was found to be 100%; the inhibition (Thailand/16681/1984, Concentration 99.01 uM, Number of replicates 2.0, Standard deviation 0.03132758391075349 %) worked out at 99.6%; the inhibition (Thailand/16681/1984, Concentration 198.0 uM, Number of replicates 2.0, Standard deviation 0.04155072348555595 %) was determined as 99.5%.
For `O=C(N[C@H](C(=O)O)c1ccc(OCc2ccccc2)cc1)OCc1ccccc1`, the inhibition was 1.16% (Thailand/16681/1984, Concentration 49.5 uM, Number of replicates 2.0, Standard deviation 1.5755205914644184 %); 3.53% (Thailand/16681/1984, Concentration 99.01 uM, Number of replicates 2.0, Standard deviation 1.1157080020325059 %); 10.6% (Thailand/16681/1984, Concentration 198.0 uM, Number of replicates 2.0, Standard deviation 0.14215963415330513 %).
In the case of `Cc1cc(CO)c2cccc(NC(=O)NCc3ccc(N)cc3)c2n1`, the inhibition by setting is: (Thailand/16681/1984, Concentration 49.95 uM, Number of replicates 2.0, Standard deviation 1.081774899946809 %) 4.55%; (Thailand/16681/1984, Concentration 99.9 uM, Number of replicates 2.0, Standard deviation 2.6483447678271466 %) 14.1%.
On to `Cc1cc(CO)c2cccc(CC(=O)N(c3ncccn3)S(=O)(=O)c3ccc(N)cc3)c2n1`, for which the inhibition (Thailand/16681/1984, Concentration 49.95 uM, Number of replicates 2.0, Standard deviation 0.013152514133703636 %) amounted to 99.6% and the inhibition (Thailand/16681/1984, Concentration 99.9 uM, Number of replicates 2.0, Standard deviation 0.02076996694616858 %) was 99.4%.
On to `Cc1cc(CO)c2cccc(Cc3ccccc3C(=O)N(c3ncccn3)S(=O)(=O)c3ccc(N)cc3)c2n1`, for which the inhibition reads like this: (Thailand/16681/1984, Concentration 49.95 uM, Number of replicates 2.0, Standard deviation 1.284948840815395 %) 27.7%; (Thailand/16681/1984, Concentration 99.9 uM, Number of replicates 2.0, Standard deviation 0.4850893215235289 %) 47.5%.
Turning to `Cc1cc(CO)c2cccc(Cc3cccc(C(=O)N(c4ncccn4)S(=O)(=O)c4ccc(N)cc4)c3)c2n1`, the inhibition is, setting by setting: (Thailand/16681/1984, Concentration 49.95 uM, Number of replicates 2.0, Standard deviation 1.2554851591331873 %) 27.5%; (Thailand/16681/1984, Concentration 99.9 uM, Number of replicates 2.0, Standard deviation 1.7606970720097574 %) 55.5%.
With `Cc1cc(CO)c2cccc(Cc3cccc(C(=O)NCc4ccc(S(N)(=O)=O)cc4)c3)c2n1`, the inhibition by setting is: (Thailand/16681/1984, Concentration 49.95 uM, Number of replicates 2.0, Standard deviation 0.214877109175697 %) 5.4%; (Thailand/16681/1984, Concentration 99.9 uM, Number of replicates 2.0, Standard deviation 0.2579967069502225 %) 18%.
Take `Cc1cc(CO)c2cccc(CC(=O)NCc3ccc(S(N)(=O)=O)cc3)c2n1`: the inhibition reads like this: (Thailand/16681/1984, Concentration 49.95 uM, Number of replicates 2.0, Standard deviation 1.717051818740604 %) 21.3%; (Thailand/16681/1984, Concentration 99.9 uM, Number of replicates 2.0, Standard deviation 5.294472274247832 %) 43.7%.
Consider `CC(=O)N[C@@H](CCCCN)C(=O)Nc1cccc(Cc2cccc3c(CO)cc(C)nc23)c1`, for which the inhibition reads like this: (Thailand/16681/1984, Concentration 49.95 uM, Number of replicates 2.0, Standard deviation 0.858525740782908 %) -3.5%; (Thailand/16681/1984, Concentration 99.9 uM, Number of replicates 2.0, Standard deviation 1.064156674332285 %) 6.38%.
